This is an account of results in PubChem BioAssay (Tox21).

“And” between values parts separate entries of the source, which are not always exact repeats. Identical values can stand only once. Records with an inconclusive call do not appear. A call without a number means that no potency is given here. More than one record can exist for a structure, and the calls need not agree. The source made the active and inactive calls. The call rests on the fitted dose curve.
Potency means the concentration at half of the fitted maximal effect.

The test can be described thus: qHTS assay to identify small molecule antagonists of the sonic hedgehog signaling (Shh) pathway (AID 1259369). Further: nearly all actives have a fitted effect of over 45% in size. Particulars: NIH/3T3 Gli1-Luc reporter, Shh antagonist, luminescence 24 h; series mostly up to 92.4 µM; activity change, negative = inhibition: at the top concentration. The source says: U.S. Tox21 Program National Center for Advancing Translational Sciences [NCATS] NIH Chemical Genomics Center [NCGC] U.S. Environmental Protection Agency [EPA] National Institutes of Environmental Health Sciences [NIEHS] National Toxicology Program [NTP] U.S. Food and Drug Administration [FDA] Tox21 Assay Overview: The sonic hedgehog (Shh) pathway is essential for normal embryonic development. Dysregulation of the Shh pathway can cause severe developmental defects in organs. Therefore chemicals that interfere with the pathway are potential developmental toxicants. A cell line designated 3T3Gli1-Luc (DMB/OARSA/CFSAN/FDA, Laurel, MD), a NIH/3T3 derived clone containing stably integrated Gli1-Luc reporter is used to detect chemical interference of the Shh pathway, by changes in the expression of the firefly Luc gene under the control of the Gli1 transcriptional response element. This cell line was used to screen Tox21 libraries for identifying and prioritizing the potential developmental toxicants that interfere Shh pathway. Conditioned medium-stimulated mode was used to screen for chemicals inhibiting Shh signaling.
Tox21 Assay Protocol Summary: 3T3 Gli1-Luc cells were dispensed at 2,000 per well in 5uL of culture medium into white solid bottom 1536-well plates (Greiner Bio-One, Monroe, NC) using a Multidrop Combi (Thermo Scientific, Waltham, MA) dispenser. The assay plates were incubated at 37 C and 5% CO2 for 4hr, and then 23nL of compounds dissolved in DMSO and positive control were transferred using a Pintool station (Wako, San Diego, CA). The compound transfer was followed by the addition of 1ul conditioned medium or assay buffer using two separate tips of Flying Reagent Dispenser (FRD, Aurora Discovery, San Diego, CA). The assay plates were incubated at 37C and 5% CO2 for 24hr. For luciferase read, 4uL of Amplite Luciferase reporter gene assay reagent (AAT Bioquest, Inc. Sunnyvale, CA) was added to each well of the assay plates using FRD and incubated at room temperature for 30min. The luminescence signal was measured using a ViewLux plate reader (Perkin Elmer, Shelton, CT).
On to `OCc1cccc(Oc2ccccc2)c1`, for which the Potency result is “inactive”.

With `CC(CCO)CC(C)(C)C` (stereo not given), the “activity change, negative = inhibition” value was 14.3% (inactive).

Turning to `CCCCCCCCCCN`, the “activity change, negative = inhibition” value was -24% (inactive).

As to `C=CC(=O)OCCC(=O)O`, the “activity change, negative = inhibition” value is -18.7% (inactive).

With `CCCCCCCO`, the Potency result was “inactive”.

`CCOCC(=O)O`: the Potency entry is “inactive”.

For the compound `COc1ccc(N)c(C)c1`, the Potency entry is “inactive”.

`CC(C)OC(=O)COc1ccc(Cl)cc1Cl`: the Potency result is “inactive”.

As to `O=S(=O)(O)c1ccc(N=Nc2c(O)ccc3cc(S(=O)(=O)O)ccc23)cc1`, the Potency result was “inactive”.

`CCOCCOCCOCCO`: the Potency entry was “inactive”.

On to `CC(=O)CCC=C(C)C`, for which the “activity change, negative = inhibition” value was 47.9% (inactive).

As to `C=C(C)C(=O)OCC(C)C`, the Potency is 619 nM (active) and inactive.

As to `CCNc1ccccc1`, the Potency entry was “inactive”.

Consider `CC1(C)NC(=O)NC1=O`, for which the Potency result was “inactive”.

As to `O=[N+]([O-])c1ccc2nc[nH]c2c1`, the “activity change, negative = inhibition” value is -2.37% (inactive).

For `CCNC(=S)NCC`, the Potency result was “inactive”.

With `CCCCCCCCCCCC(=O)OC`, the Potency entry is “inactive”.

`COc1ccc([N+](=O)[O-])cc1N`: the Potency entry is “inactive”.

As to `CN1C(=O)CC[C@H]1c1cccnc1`, the Potency entry was “inactive”.

Regarding `CCCCCCCC=O`, the Potency entry is “inactive”.

On to `Brc1ccc(Br)c(Br)c1`, for which the Potency entry was “inactive”.

Take `CC(C)CC(=O)CC(C)CC(C)C` (stereo not given): the Potency entry was “inactive”.

On to `CCO[Si](CCC#N)(OCC)OCC`, for which the Potency result is “inactive”.

As to `CC(C)OP(=O)(CP(=O)(OC(C)C)OC(C)C)OC(C)C`, the Potency result was “inactive and 1.19 µM (active)”.

On to `CN(C)c1ccc(Cc2ccc(N(C)C)cc2)cc1`, for which the “activity change, negative = inhibition” value was -14.2% (inactive).

Take `O=C(O)c1cc2ccccc2cc1O`: the “activity change, negative = inhibition” value was -23.5% (inactive).

Regarding `CC(C)(C)c1cc(Cc2cc(C(C)(C)C)c(O)c(C(C)(C)C)c2)cc(C(C)(C)C)c1O`, the “activity change, negative = inhibition” value is 12.6% (inactive).

Consider `Cc1ccc(C(C)C)c(O)c1`, for which the Potency result was “inactive”.

On to `CC(C)CC(C)O` (stereo not given), for which the Potency result was “inactive”.

Take `COc1ccc(CCC(C)=O)cc1`: the Potency entry is “inactive”.

With `NCCNCCN`, the Potency result is “inactive”.

`O=S(=O)(O)c1ccccc1`: the Potency result is “inactive”.

Take `O=C(OCC1CCC2OC2C1)C1CCC2OC2C1` (stereo not given): the Potency result is “inactive”.

As for `CCCCC(C=O)CC` (stereo not given), the Potency result is “inactive”.

In the case of `CC(CCl)OP(=O)(OC(C)CCl)OC(C)CCl` (stereo not given), the Potency entry is “inactive”.

For the compound `C[Si]1(C)O[Si](C)(C)O[Si](C)(C)O[Si](C)(C)O1`, the Potency result was “inactive”.

Turning to `COc1ccc(OC)cc1`, the Potency entry was “inactive”.

For `CC(C)=CCl`, the Potency result is “inactive”.

In the case of `N#Cc1ccccc1`, the Potency result is “inactive”.

As to `O=C(O)Cn1c(=O)n(Cc2ccc(Br)cc2F)c(=O)c2ccc(Cl)cc21`, the Potency result is “inactive”.
